# Screens: PubChem BioAssay, Broad Institute
# aSyn UTR act = Activators via SNCA 5'UTR binding, MLPCN. alpha-synuclein 5'UTR reporter, activators screen. activity score, % (tested at 7.5 µM), hits read low. hit rate 7.1% among 300,000. AID 1814, 2009; in the data active = activity score below about -60%
# The depositor's hits bear a star. A selection follows.
SMILES,aSyn UTR act
Cc1ccccc1OCC(=O)Nc1sc2c(c1C#N)CCC2,-68*
CC(C)Oc1ccc(CSc2ncn[nH]2)cc1,-84*
CNC(=O)c1ccsc1NC(=O)c1ccc2c(c1)CCCC2,-214*
COc1cccc2cc(CC(=O)c3ccc(C)cc3C)c(=O)oc12,-185*
O=C(CCCN1C(=O)S/C(=C\C=C\c2ccccc2)C1=O)Nc1ccc(O)cc1,-126*
O=C1C2C3C=CC(C3)C2C(=O)N1/N=C/c1ccc(-c2ccccc2[N+](=O)[O-])o1 (stereo not drawn),-77*
CCCC(=O)NC(c1ccccc1)c1ccc2cccnc2c1O (stereo not drawn),65
Cc1nc(Nc2nc(-c3ccccc3)cc(=O)[nH]2)nc2ccccc12,-120*
O=C(c1ccc(CS(=O)c2ccccc2Cl)o1)N1CCN(c2ccccc2)CC1 (stereo not drawn),110
Cc1ccc2nc3c(nc2c1)-c1ccccc1C3=O,-65*
O=C(Nc1ccccc1)OCc1ccccn1,-102*
COC(=O)c1ccc(N2CCCCC2)c(N)c1,-92*
Nc1ccc(C(=O)N/N=C/c2cn(Cc3cccc(F)c3)c3ccccc23)cc1,70
Cc1ccc(NC2=C/C(=N/S(=O)(=O)c3cccs3)c3ccccc3C2=O)cc1C,-155*
O=C(/C=C/c1ccco1)Nc1cccnc1,-122*
Clc1ccc2nc(N3CCN(c4ccccc4)CC3)sc2c1,-109*
CCCCCN1C(=O)/C(=C/c2c(N3CCc4ccccc4C3)nc3ccccn3c2=O)SC1=S,-94*
Cc1nnc(SCc2nc3ccccc3s2)n1N,-145*
O=C(O)C1CC(=O)N(c2ccc(OCc3ccccc3)cc2)C1 (stereo not drawn),-66*
CCc1ccc(-c2csc(NC(=O)C3=NN(c4ccccc4)C(=O)CC3)n2)cc1,-97*
O=C(Nc1ccc([N+](=O)[O-])cc1)Nc1nc(-c2ccc(Cl)s2)cs1,92
CCOc1ccc(Oc2ccc(C(F)(F)F)cc2N)cc1,-87*
Clc1ccc(-c2nc(-c3ccncc3)no2)c(Cl)c1,-104*
CCOC(=O)c1csc(NC(=O)c2cccs2)n1,-109*
Cc1nc2ccc3nc(NC(=O)c4ccco4)sc3c2s1,-152*
SMILES,aSyn UTR act
Cc1nc(-c2ccc(NC(=O)CC(C)C)cc2)cs1,-143*
O=C(CSc1nnc(-c2ccccn2)o1)Nc1cccc(Cl)c1,-194*
Nc1ccc(-c2nnn(Cc3ccccc3F)n2)cc1,-71*
COc1ccc(NC(=O)Nc2ccccc2OC)cc1,-96*
COc1ccc(-c2cc(C(=O)Nc3cc(Cl)ccc3O)no2)cc1,-156*
Nc1ccc(C(=O)OCCc2ccccc2)cc1,-142*
Fc1cccc(F)c1-c1nc(-c2ccncc2)no1,-142*
N/C(=N\N=C\c1ccc(Br)o1)c1nonc1N,-116*
CN(C)/C=C1\Oc2ccc3ccccc3c2C1=O,-116*
Fc1ccccc1NC(=S)NCCc1ccccc1,-118*
O=C(Nc1ccc2c(c1)nc1n2CCOC1)c1ccccc1,-80*
NNc1nc(-c2ccccc2Cl)nc2sc3c(c12)CCCC3,-200*
O=C(CSc1ncnc2sc3c(c12)CCCC3)c1ccccc1,-77*
Cc1ccc(-c2nc3ccccc3o2)cc1NC(=O)c1ccc2c(c1)OCO2,-151*
CN(CC(=O)Nc1nc2ccccc2s1)S(=O)(=O)c1ccccc1,-83*
CN(C)c1ccc(C(CN)c2c[nH]c3ccccc23)cc1 (stereo not drawn),-97*
CCc1ccc(O)c(N=Cc2ccccc2O)c1,-70*
O=C(CSCc1ccco1)c1ccc(Cl)s1,-116*
Cc1ccccc1OCc1nnc(SCC(=O)Nc2ccc3nc(SCC(=O)Nc4ccccc4)sc3c2)n1C,-70*
Cc1cc(-c2nc3ncccc3o2)ccc1N,-111*
O=C(CCc1nnc(CCc2c[nH]c3ccccc23)o1)NC1CCC1,-133*
O=c1[nH]c(Nc2ccccn2)cc2ccccc12,-112*
CC1(c2ccc([N+](=O)[O-])cc2)Nc2ccccc2S1 (stereo not drawn),-83*
CC(=O)Nc1ccc(-c2cc(N)n(-c3ccccc3)n2)cc1,-162*
O=c1cc(CNc2cc(C(F)(F)F)cc(C(F)(F)F)c2)nc2sccn12,65
SMILES,aSyn UTR act
Cc1oc2cc3c(C(=O)N4CCCCC4)c(C)oc3cc2c1C(=O)N1CCCCC1,-162*
CCOC(=O)/C(C#N)=C\C=C1C=CN(C)C=C1,-150*
O=C(Nc1ccc(Br)cc1)c1cnccn1,-94*
O=C(Nc1nnc(S(=O)(=O)N2CCN(c3ccc(F)cc3)CC2)s1)c1ccccc1,-63*
CC(=O)c1c(C)[nH]c(C2=NNC(=NC(C)(C)C)SC2)c1C,-97*
C/C(=N\NC(=O)c1ccc(Cl)c(Cl)c1)c1ccc(Br)s1,91
COc1ccccc1/C=C/C=N/NC(=O)c1ccccn1,-74*
Cc1ccc(OCc2csc(N)n2)cc1,-108*
O=C(COc1cccc2cccnc12)Nc1ccccc1,-174*
